# Source: the supplement of paper PMC9262897, “Low-cost anti-mycobacterial drug discovery using engineered E. coli” (Nature Communications, 2022)
# Counter-ions that a name gives are not always drawn. ± gives the standard deviation of the averaged measurements.
# Key:
# Assay in all cases: growth (OD600 after 10 h); higher = more growth (less inhibition)
# [1] = tested on: E. coli TESEC Alr+ wild-type control; conditions: compound 0.1 mM; raw OD600 reference: median of DMSO wells 0.241, cell-free background 0.041
# Method: (§1)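 TESEC Mtb Alr E. coli, or the Alr+ wild-type control, in 384-well plates with Prestwick library compounds at 0.1 mM and 1% DMSO, across arabinose induction levels of 1E3 to 1E7 nM. Growth is read as OD600 after 10 h at 37 °C in triplicate biological replicates.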
# [2] = tested on: E. coli TESEC Mtb Alr; conditions: compound 0.1 mM
# Method: as §1
# [3] = tested on: E. coli TESEC Mtb Asd; conditions: compound 0.1 mM
# Method: (§2)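 TESEC E. coli strains in which the native enzyme is deleted and replaced by arabinose-inducible Mtb Asd, DapB, CysH or TrpD, each grown in its selective medium. Strains were screened against the Prestwick library at 0.1 mM and 1% DMSO in 384-well format at low and high arabinose induction. Growth is read as OD600 after 10 h in triplicate.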
# [4] = tested on: E. coli TESEC Mtb Alr; conditions: compound 0.1 mM; remark: listed apart in the source
# Method: (§3)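 TESEC Mtb Alr E. coli (ΔaraC ΔtolC ΔentC Δalr ΔdadX, arabinose-inducible Mtb Alr) or the Alr+ wild-type control strain, grown in defined M9-fructose medium without D-alanine in 96-well plates with Prestwick library compounds at 0.1 mM and 1% DMSO. Low Alr induction is 0.1 µM arabinose and high induction is 10 mM arabinose.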
# [5] = tested on: E. coli TESEC Mtb DapB; conditions: compound 0.1 mM
# Method: as §2
# [6] = tested on: E. coli TESEC Alr+ wild-type control; conditions: compound 0.1 mM; raw OD600 reference: median of DMSO wells 0.49, cell-free background 0.052
# Method: as §3
# [7] = arabinose 1000 nM, raw OD600 reference: median of DMSO wells 0.294, cell-free background 0.041
# [8] = arabinose 10000 nM, raw OD600 reference: median of DMSO wells 0.264, cell-free background 0.041
# [9] = arabinose 100000 nM, raw OD600 reference: median of DMSO wells 0.201, cell-free background 0.041
# [10] = arabinose 1000000 nM, raw OD600 reference: median of DMSO wells 0.193, cell-free background 0.041
# [11] = arabinose 10000000 nM, raw OD600 reference: median of DMSO wells 0.146, cell-free background 0.041
# [12] = arabinose induction (level): High, raw OD600 reference: median of DMSO wells 0.331, cell-free background 0.041
# [13] = arabinose induction (level): Low, raw OD600 reference: median of DMSO wells 0.417, cell-free background 0.041
# [14] = arabinose 100 nM, raw OD600 reference: median of DMSO wells 0.413, cell-free background 0.052
# [15] = arabinose 10000000 nM, raw OD600 reference: median of DMSO wells […], cell-free background 0.052
# [16] = arabinose induction (level): High, raw OD600 reference: median of DMSO wells […], cell-free background 0.041
# [17] = arabinose induction (level): Low, raw OD600 reference: median of DMSO wells 0.227, cell-free background 0.041
SMILES,growth [1],"growth [2, 7]","growth [2, 8]","growth [2, 9]","growth [2, 10]","growth [2, 11]","growth [3, 12]","growth [3, 13]","growth [4, 14]","growth [4, 15]","growth [5, 16]","growth [5, 17]",growth [6]
C[C@]12CCC(=O)C=C1C=C[C@@H]1[C@@H]2CC[C@@]2(C)[C@H]1CC[C@@]2(O)CCC(=O)O [Canrenoic acid potassium salt],0.227 ± 0.01,0.275 ± 0.025,0.237 ± 0.019,0.16 ± 0.0057,0.163 ± 0.0033,0.15 ± 0.0017,0.214 ± 0.052,0.341 ± 0.03,0.407 ± 0.0047,0.264 ± 0.011,–,–,–
CN1[C@@H]2CC[C@H]1C[C@@H](OC1c3ccccc3CCc3ccccc31)C2 [Deptropine citrate],0.046 ± 0.0008,0.041 ± 0.0014,0.03993 ± 0.00025,0.043 ± 0.001,0.0411 ± 0.0015,0.04267 ± 0.00021,0.0939 ± 0.05,0.0858 ± 0.012,0.392 ± 0.0043,0.0701 ± 0.03,–,–,–
O=C(CCCN1CCC2(CC1)C(=O)NCN2c1ccccc1)c1ccc(F)cc1 [Spiperone],0.214 ± 0.0064,0.273 ± 0.019,0.276 ± 0.011,0.1711 ± 0.0014,0.169 ± 0.0073,0.149 ± 0.0039,0.274 ± 0.066,0.43 ± 0.042,0.409 ± 0.0039,0.354 ± 0.027,–,–,–
COc1ccc(C(=O)N2CCCC2=O)cc1 [Aniracetam],0.25 ± 0.0051,–,–,–,–,–,0.235 ± 0.057,0.309 ± 0.058,0.405 ± 0.011,0.343 ± 0.012,0.214 ± 0.0098,0.246 ± 0.011,0.467 ± 0.054
CN1[C@@H]2CC[C@H]1C[C@@H](OC(=O)[C@H](CO)c1ccccc1)C2 [Hyoscyamine (L)],0.243 ± 0.0078,–,–,–,–,–,0.317 ± 0.073,0.377 ± 0.074,0.415 ± 0.02,0.34 ± 0.02,–,–,–
CO[C@]12C[C@@H](COC(=O)c3cncc(Br)c3)CN(C)[C@@H]1Cc1cn(C)c3cccc2c13 [Nicergoline],0.174 ± 0.0043,–,–,–,–,–,0.221 ± 0.021,0.279 ± 0.056,0.416 ± 0.005,0.268 ± 0.015,0.227 ± 0.014,0.277 ± 0.028,–
COc1ccc(C(CN(C)C)C2(O)CCCCC2)cc1 (stereo not given) [Venlafaxine],0.219 ± 0.015,–,–,–,–,–,0.436 ± 0.066,0.459 ± 0.032,0.415 ± 0.0048,0.338 ± 0.025,–,–,–
C[C@]12CC[C@@H](O)C[C@@H]1CC[C@@H]1[C@@H]2CC[C@]2(C)C(=O)CC[C@@H]12 [Androsterone],0.117 ± 0.0044,–,–,–,–,–,0.148 ± 0.026,0.324 ± 0.044,0.3429 ± 0.0014,0.0883 ± 0.011,0.141 ± 0.013,0.138 ± 0.011,0.291 ± 0.016
C[C@]12Cc3c[nH]nc3C[C@@H]1CC[C@@H]1[C@@H]2CC[C@@]2(C)[C@H]1CC[C@]2(C)O [Stanozolol],0.184 ± 0.0086,0.256 ± 0.0051,0.245 ± 0.0053,0.169 ± 0.023,0.141 ± 0.0057,0.139 ± 0.0021,0.157 ± 0.011,0.271 ± 0.051,0.409 ± 0.0083,0.278 ± 0.018,–,–,–
CN(C)[C@@H]1C(=O)C(C(N)=O)=C(O)[C@@]2(O)C(=O)C3=C(O)c4c(O)cccc4[C@@](C)(O)[C@H]3C[C@@H]12 [Tetracycline hydrochloride],0.0422 ± 0.00046,0.0426 ± 0.0035,0.04053 ± 0.00032,0.0418 ± 0.0011,0.04083 ± 0.00025,0.0422 ± 0.00068,0.0539 ± 0.0012,0.0592 ± 0.0072,0.0567 ± 0.0019,0.0604 ± 0.0025,–,–,–
O=C(CCCN1CCC(n2c(=O)[nH]c3ccccc32)CC1)c1ccc(F)cc1 [Benperidol],0.181 ± 0.0021,–,–,–,–,–,0.357 ± 0.062,0.434 ± 0.086,0.411 ± 0.016,0.26 ± 0.02,0.187 ± 0.026,0.21 ± 0.0039,–
CN1C(=O)CCS(=O)(=O)C1c1ccc(Cl)cc1 (stereo not given) [Chlormezanone],0.244 ± 0.0034,–,–,–,–,–,0.328 ± 0.08,0.407 ± 0.066,0.408 ± 0.011,0.367 ± 0.0068,–,–,–
"CCC1(c2ccc(N)cc2)CCC(=O)NC1=O (stereo not given) [Glutethimide, para-amino]",0.24 ± 0.0099,–,–,–,–,–,0.393 ± 0.032,0.43 ± 0.03,0.402 ± 0.014,0.383 ± 0.033,0.189 ± 0.0071,0.226 ± 0.041,–
Fc1ccc(C(OCCN2CCN(CCCc3ccccc3)CC2)c2ccc(F)cc2)cc1,0.0433 ± 0.0027,0.04027 ± 0.00025,0.0453 ± 0.00061,0.0419 ± 0.0013,0.045 ± 0.00035,0.0435 ± 0.00049,0.0464 ± 0.00055,0.04613 ± 0.00046,0.235 ± 0.15,0.0503 ± 0.0006,–,–,–
CCCC(C)(COC(N)=O)COC(=O)NC(C)C (stereo not given) [Carisoprodol],0.237 ± 0.008,–,–,–,–,–,0.268 ± 0.02,0.322 ± 0.083,0.403 ± 0.01,0.341 ± 0.015,–,–,0.594 ± 0.082
CC(O)(CS(=O)(=O)c1ccc(F)cc1)C(=O)Nc1ccc(C#N)c(C(F)(F)F)c1 (stereo not given) [Bicalutamide],0.154 ± 0.0054,–,–,–,–,–,0.216 ± 0.027,0.253 ± 0.017,0.397 ± 0.018,0.232 ± 0.054,–,–,–
O=c1[nH]oc2c1CCNC2 [THIP Hydrochloride],0.26 ± 0.0053,–,–,–,–,–,0.262 ± 0.035,0.433 ± 0.04,0.41 ± 0.013,0.349 ± 0.018,0.2018 ± 0.0015,0.238 ± 0.014,–
COc1cc2c(cc1OC)C(C)NCC2 (stereo not given),0.236 ± 0.0037,0.2925 ± 0.0014,0.275 ± 0.0075,0.225 ± 0.035,0.188 ± 0.0027,0.15 ± 0.0045,0.337 ± 0.049,0.349 ± 0.082,0.408 ± 0.011,0.323 ± 0.025,–,–,–
